This is part of a sample that, as a whole, favours compounds with a hit. Of some 83,000 tested, about 20% had one in any assay.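 Treatment: one concentration, 48 hours, 96-well format. Scoring: percent growth, with anything below 10 considered active.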 Values without a mark were called inactive. The source made the active and inactive calls.
Tests used:
Experiment in all cases: NCI-60 one-dose screen, 48 h (100 = growth as untreated, 0 = no growth, -100 = all killed)
Conditions in all cases: 10 µM unless noted
NCI-H23 lung = tested on: NCI-H23 lung
NCI-H226 lung = tested on: NCI-H226 lung
NCI-H322M lung = tested on: NCI-H322M lung
HOP-62 NSCLC = tested on: HOP-62 NSCLC
NCI-H460 lung = tested on: NCI-H460 lung
HOP-92 NSCLC = tested on: HOP-92 NSCLC
NCI-H522 lung = tested on: NCI-H522 lung
A549/ATCC NSCLC = tested on: A549/ATCC NSCLC
786-0 renal = tested on: 786-0 renal
COLO 205 colon = tested on: COLO 205 colon

Row | Compound | growth (NCI-H23 lung) | growth (NCI-H226 lung) | growth (NCI-H322M lung) | growth (HOP-62 NSCLC) | growth (NCI-H460 lung) | growth (HOP-92 NSCLC) | growth (NCI-H522 lung) | growth (A549/ATCC NSCLC) | growth (786-0 renal) | growth (COLO 205 colon)
1 | Cc1cc(NC(=O)c2cnc(N3CCN(CCOCCOCCOCCOCCC(=O)N[C@H](C(=O)N4C[C@H](O)C[C@H]4C(=O)N[C@@H](C)c4ccc(-c5scnc5C)cc4)C(C)(C)C)CC3)cn2)c2ncccc2c1 | 4.34% (active) | 1.46% (active) | 35.6% | 4.92% (active) | 7.54% (active) | 4.9% (active) | -15.6% (active) | 66.7% | 29.9% | 47.1%
2 | COc1ccc(/C(=C\c2ccccc2)C(=O)O)cc1OC | 93.6% | 83.5% | 98% | 2.18% (active) | 101% | 97.9% | 101% | 102% | 104% | 100%
3 | C#Cc1cccc(NC(=O)Nc2cccc(N=C=S)c2)c1 | 99.3% [8.25 µM] | 101% [8.25 µM] | 95.1% [8.25 µM] | 115% [8.25 µM] | 112% [8.25 µM] | 106% [8.25 µM] | 90.9% [8.25 µM] | 90.8% [8.25 µM] | 95.4% [8.25 µM] | 130% [8.25 µM]
4 | COc1ccc(Nn2c(SCC(=O)Nc3nc(-c4ccc(Cl)cc4)cs3)nc(C)c2C)cc1 | 31.9% | 60.5% | 112% | 100% | 39.3% | 38.6% | 66.2% | 44% | 59.5% | 77.5%
5 | CC(C)(O)C1CCCN1C(=O)c1ccccc1I (stereo not given) | 94.6% | 89.4% | 101% | 95.4% | 85.8% | 58.6% | 83.9% | 92.1% | 87.7% | 105%
6 | CCCCCCCCCCCCCCCC(=O)OC[C@@]1(O)C[C@@]23CC[C@@H]4C(C)(C)[C@H](O)CC[C@@]4(C)[C@@H]2CC[C@H]1C3 | 98% | 99.2% | 114% | 101% | 107% | 113% | 91.2% | 104% | 0.227% (active) | 115%
7 | Clc1cc(Cl)cc(N2N=C(c3cccc(Nc4ccncc4)c3)CC2c2ccc3c(c2)OCO3)c1 (stereo not given) | 80.1% | 83.9% | 68.3% | -31.2% (active) | -90.2% (active) | 57.9% | -5.89% (active) | 15.2% | 91.7% | -47.5% (active)
8 | O=C1CCCCCCCCC(O)C(O)CCCC(c2cccs2)O1 (stereo not given) | 91% | 99.5% | 113% | 87.6% | 106% | 82.7% | 91.7% | 82.7% | 98.8% | 108%
9 | COc1ccccc1C(C[N+](=O)[O-])c1c(-c2ccccc2)[nH]c2cc(C)ccc12 (stereo not given) | 68.4% | 53.1% | 90.4% | 71.9% | 85.2% | 64.4% | 27.8% | 61.8% | 86.8% | 78.4%
10 | COc1ccc(/C=C(/c2ccccc2)[N+](=O)[O-])cc1 | -47.9% (active) | -6.73% (active) | 4.07% (active) | -36.2% (active) | -23.3% (active) | -55.6% (active) | -83.6% (active) | 5.17% (active) | -93.4% (active) | -71.9% (active)
11 | O=C1NC(=S)NC(=O)C1=Cc1cccc(C=C2C(=O)NC(=S)NC2=O)c1 | 102% | 98.8% | 110% | 104% | 104% | 116% | 93.1% | 108% | 12.2% | 113%
12 | CCOc1ccc(/C=N/Nc2cc(C)nc3ccc(Cl)cc23)cc1 | 78.9% | 79.5% | 66.9% | 94.4% | 3.37% (active) | 50.5% | 58.4% | 59.9% | 33.2% | 21%

Reference: PubChem BioAssay (NCI)
